Reference: the supplement of paper PMC10849652
The full data set covers some 7,900 targets. This sample favours those with a hit. About 0.6% of all pairs of compound and target were hits. Unmarked numbers belong to inactive results.

Assays:
Experiment in all cases: log2 fold change, soluble protein after heating vs DMSO (PISA); higher = thermal stabilisation; K562 cells, 10 uM, 30 min; active = over 0.2 and 3.5 SD of the protein, either way, in both replicates (recomputed)
[1] = compound: NC(=O)Nc1cc(-c2cccc(F)c2)sc1C(=O)N[C@H]1CCCNC1
Method in brief: (§1)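 Soluble protein was quantified by TMTpro 16plex LC-MS/MS after channel sums were equalised. It was obtained as the supernatant after 21,000xg for 90 min from pooled aliquots of K562 cells (2×10^6 cells/mL, 10 μM compound, 30 min) heated for 3 min across 48°C-58°C and extracted in PBS with 0.5% NP-40 at 4°C. Thermal stability values are relative to control samples and come from duplicates. They are given as log2 fold changes.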

[2] = compound: NC(=O)c1cnc(N[C@@H]2CCCC[C@@H]2N)nc1Nc1cccc(-n2nccn2)c1
Method in brief: as §1

[3] = compound: NC1(c2ccc(-c3nc4ccn5c(=O)[nH]nc5c4cc3-c3ccccc3)cc2)CCC1
Method in brief: as §1

[4] = compound: NCC(=O)Nc1ccc(-n2nc(C(F)(F)F)cc2-c2ccc3c(ccc4ccccc43)c2)cc1
Method in brief: as §1

entinostat = compound: Nc1ccccc1NC(=O)c1ccc(CNC(=O)OCc2cccnc2)cc1 [entinostat]
Method in brief: as §1

vorinostat = compound: O=C(CCCCCCC(=O)Nc1ccccc1)NO [vorinostat]
Method in brief: as §1

citarinostat = compound: O=C(CCCCCCNC(=O)c1cnc(N(c2ccccc2)c2ccccc2Cl)nc1)NO [citarinostat]
Method in brief: as §1

silmitasertib = compound: O=C(O)c1ccc2c(c1)nc(Nc1cccc(Cl)c1)c1ccncc12 [silmitasertib]
Method in brief: as §1

[5] = compound: O=C1NC(=O)C(c2cnc3ccccn23)=C1c1cn2c3c(cc(F)cc13)CN(C(=O)N1CCCCC1)CC2
Method in brief: as §1

[6] = compound: c1cc(OCCN2CCCCC2)cc(-c2n[nH]c3ccc(-c4nnc[nH]4)cc23)c1
Method in brief: as §1

entospletinib = compound: c1cn2cc(-c3ccc4cn[nH]c4c3)nc(Nc3ccc(N4CCOCC4)cc3)c2n1 [entospletinib]
Method in brief: as §1

Sequence of UniProt Q6NUM9 (Q6NUM9 whole entry, looked up): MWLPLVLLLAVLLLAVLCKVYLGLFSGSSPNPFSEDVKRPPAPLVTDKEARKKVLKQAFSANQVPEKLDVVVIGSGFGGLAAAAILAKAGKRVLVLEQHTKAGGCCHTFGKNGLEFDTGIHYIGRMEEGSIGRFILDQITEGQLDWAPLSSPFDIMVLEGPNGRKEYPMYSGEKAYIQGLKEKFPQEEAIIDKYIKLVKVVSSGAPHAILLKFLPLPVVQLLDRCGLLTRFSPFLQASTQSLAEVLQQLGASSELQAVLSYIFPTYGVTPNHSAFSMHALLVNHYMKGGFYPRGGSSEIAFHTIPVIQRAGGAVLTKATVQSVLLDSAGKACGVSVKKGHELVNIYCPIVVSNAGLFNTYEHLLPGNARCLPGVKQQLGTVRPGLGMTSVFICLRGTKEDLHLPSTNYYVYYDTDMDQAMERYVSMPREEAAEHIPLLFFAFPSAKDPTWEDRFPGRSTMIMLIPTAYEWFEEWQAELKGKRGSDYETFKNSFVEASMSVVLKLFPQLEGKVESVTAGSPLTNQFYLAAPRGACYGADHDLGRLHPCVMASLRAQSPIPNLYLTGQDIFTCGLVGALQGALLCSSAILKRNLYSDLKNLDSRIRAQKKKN
Sequence of UniProt Q8NBJ9 (Q8NBJ9 whole entry, looked up): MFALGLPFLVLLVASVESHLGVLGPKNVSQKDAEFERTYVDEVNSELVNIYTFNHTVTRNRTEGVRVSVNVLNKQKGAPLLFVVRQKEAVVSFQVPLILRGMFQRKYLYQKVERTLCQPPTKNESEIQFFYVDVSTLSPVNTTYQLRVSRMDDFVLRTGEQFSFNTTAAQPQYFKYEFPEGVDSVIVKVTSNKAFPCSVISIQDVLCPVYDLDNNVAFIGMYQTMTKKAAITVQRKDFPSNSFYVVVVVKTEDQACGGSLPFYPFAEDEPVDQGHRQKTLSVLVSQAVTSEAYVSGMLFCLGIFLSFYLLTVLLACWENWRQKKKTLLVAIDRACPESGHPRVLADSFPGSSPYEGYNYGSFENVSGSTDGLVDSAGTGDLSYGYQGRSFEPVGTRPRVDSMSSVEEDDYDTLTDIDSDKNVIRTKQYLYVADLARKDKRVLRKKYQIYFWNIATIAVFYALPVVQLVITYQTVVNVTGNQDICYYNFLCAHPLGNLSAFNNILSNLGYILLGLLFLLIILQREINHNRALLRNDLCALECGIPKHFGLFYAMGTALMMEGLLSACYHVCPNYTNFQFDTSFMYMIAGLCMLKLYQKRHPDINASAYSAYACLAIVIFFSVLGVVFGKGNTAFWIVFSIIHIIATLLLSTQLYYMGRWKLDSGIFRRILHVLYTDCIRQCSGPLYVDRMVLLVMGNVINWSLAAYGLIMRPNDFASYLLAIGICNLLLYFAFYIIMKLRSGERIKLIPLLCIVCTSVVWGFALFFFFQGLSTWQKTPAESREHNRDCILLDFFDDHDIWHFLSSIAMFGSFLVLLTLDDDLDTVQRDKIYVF
Sequence of UniProt P51812 (P51812 whole entry, looked up): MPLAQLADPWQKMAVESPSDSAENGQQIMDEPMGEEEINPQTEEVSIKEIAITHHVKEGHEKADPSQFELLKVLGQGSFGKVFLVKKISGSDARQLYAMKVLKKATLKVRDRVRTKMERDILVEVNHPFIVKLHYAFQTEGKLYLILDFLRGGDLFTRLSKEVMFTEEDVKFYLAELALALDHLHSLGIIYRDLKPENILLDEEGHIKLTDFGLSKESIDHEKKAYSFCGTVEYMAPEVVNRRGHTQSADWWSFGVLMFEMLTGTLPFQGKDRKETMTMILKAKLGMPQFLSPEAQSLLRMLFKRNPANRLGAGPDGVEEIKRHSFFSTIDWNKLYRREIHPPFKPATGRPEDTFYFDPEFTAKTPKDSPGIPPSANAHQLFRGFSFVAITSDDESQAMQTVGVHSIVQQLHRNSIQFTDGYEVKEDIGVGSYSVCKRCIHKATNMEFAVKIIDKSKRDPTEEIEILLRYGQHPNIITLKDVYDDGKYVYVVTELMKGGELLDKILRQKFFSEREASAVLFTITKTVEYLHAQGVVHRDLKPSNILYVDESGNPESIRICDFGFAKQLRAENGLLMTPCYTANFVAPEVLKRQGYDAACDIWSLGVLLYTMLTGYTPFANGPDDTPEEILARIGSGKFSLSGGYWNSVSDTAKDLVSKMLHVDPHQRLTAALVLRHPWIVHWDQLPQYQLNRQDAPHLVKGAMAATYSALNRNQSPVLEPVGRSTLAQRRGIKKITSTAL
Sequence of UniProt P49756 (P49756 whole entry, looked up): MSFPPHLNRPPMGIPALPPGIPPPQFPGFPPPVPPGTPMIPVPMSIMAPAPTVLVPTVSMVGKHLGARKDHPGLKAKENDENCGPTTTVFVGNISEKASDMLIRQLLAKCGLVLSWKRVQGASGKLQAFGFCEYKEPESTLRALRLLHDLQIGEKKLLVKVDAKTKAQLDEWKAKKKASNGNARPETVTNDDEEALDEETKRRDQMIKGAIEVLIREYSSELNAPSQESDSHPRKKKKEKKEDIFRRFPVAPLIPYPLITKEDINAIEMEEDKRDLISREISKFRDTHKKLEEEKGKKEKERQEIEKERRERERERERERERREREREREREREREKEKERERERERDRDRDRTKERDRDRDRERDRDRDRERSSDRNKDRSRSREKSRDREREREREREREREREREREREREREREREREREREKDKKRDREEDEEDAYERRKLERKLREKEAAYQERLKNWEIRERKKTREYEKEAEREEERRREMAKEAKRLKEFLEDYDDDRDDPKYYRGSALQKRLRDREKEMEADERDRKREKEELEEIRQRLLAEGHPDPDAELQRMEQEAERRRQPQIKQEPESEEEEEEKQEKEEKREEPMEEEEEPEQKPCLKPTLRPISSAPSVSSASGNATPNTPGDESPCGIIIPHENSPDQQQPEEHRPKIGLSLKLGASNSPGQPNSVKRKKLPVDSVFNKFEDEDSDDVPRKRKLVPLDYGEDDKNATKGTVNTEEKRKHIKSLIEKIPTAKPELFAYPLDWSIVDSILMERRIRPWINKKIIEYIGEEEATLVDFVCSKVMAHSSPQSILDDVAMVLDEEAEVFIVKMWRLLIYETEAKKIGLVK
Sequence of UniProt P62070 (P62070 whole entry, looked up): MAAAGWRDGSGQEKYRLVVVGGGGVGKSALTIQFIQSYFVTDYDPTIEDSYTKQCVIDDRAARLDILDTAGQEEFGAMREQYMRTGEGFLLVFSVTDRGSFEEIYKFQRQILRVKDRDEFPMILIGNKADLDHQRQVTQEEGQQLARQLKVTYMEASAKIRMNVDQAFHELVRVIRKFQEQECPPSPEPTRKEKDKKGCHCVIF
Sequence of UniProt Q14493 (Q14493 whole entry, looked up): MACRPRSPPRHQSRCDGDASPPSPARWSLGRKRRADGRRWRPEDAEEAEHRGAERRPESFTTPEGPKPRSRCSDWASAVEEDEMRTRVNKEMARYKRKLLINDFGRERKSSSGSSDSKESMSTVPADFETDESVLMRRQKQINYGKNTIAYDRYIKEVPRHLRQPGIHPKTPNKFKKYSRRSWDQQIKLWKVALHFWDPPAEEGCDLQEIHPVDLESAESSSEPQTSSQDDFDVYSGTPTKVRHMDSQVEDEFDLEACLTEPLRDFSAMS
Sequence of UniProt Q8N5L8 (Q8N5L8 whole entry, looked up): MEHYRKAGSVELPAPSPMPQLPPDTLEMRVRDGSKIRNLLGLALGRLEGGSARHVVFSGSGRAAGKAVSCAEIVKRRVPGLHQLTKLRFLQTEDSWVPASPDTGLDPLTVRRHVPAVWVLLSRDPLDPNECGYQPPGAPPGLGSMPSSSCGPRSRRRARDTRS
Sequence of UniProt Q96T51 (Q96T51 whole entry, looked up): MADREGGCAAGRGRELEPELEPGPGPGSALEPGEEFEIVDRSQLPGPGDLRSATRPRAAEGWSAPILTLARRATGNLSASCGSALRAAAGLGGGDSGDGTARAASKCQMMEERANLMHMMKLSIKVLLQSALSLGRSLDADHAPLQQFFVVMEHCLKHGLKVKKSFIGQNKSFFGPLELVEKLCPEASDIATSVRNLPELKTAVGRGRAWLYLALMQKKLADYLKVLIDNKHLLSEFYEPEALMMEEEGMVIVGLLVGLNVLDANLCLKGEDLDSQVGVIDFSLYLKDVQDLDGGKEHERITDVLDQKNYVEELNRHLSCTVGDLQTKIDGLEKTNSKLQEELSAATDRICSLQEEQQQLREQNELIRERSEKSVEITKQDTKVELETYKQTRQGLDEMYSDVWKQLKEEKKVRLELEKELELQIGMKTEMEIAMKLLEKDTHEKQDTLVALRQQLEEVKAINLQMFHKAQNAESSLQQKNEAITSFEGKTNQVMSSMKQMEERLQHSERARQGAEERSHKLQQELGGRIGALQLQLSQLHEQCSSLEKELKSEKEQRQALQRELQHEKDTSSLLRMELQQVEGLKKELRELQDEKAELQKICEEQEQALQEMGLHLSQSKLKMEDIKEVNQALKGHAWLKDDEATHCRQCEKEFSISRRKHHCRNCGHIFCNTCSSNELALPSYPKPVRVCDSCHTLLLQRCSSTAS
Sequence of UniProt Q99961 (Q99961 whole entry, looked up): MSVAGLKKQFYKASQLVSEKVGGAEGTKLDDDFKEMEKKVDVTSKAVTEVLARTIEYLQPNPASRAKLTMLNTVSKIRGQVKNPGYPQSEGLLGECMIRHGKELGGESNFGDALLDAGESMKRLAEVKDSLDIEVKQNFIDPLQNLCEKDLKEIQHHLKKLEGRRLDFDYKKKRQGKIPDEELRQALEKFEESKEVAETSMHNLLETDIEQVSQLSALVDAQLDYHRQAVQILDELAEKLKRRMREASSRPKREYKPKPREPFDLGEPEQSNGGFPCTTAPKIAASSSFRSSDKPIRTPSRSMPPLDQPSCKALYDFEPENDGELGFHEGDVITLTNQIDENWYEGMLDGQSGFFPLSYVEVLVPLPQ
Sequence of UniProt Q99643 (Q99643 whole entry, looked up): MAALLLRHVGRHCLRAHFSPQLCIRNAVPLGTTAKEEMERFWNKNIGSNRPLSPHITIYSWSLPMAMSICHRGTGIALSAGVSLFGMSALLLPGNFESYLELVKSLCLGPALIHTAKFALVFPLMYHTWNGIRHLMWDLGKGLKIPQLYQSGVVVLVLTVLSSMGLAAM

Target	log2 fold change [1]	log2 fold change [2]	log2 fold change [3]	log2 fold change [4]	log2 fold change (entinostat)	log2 fold change (vorinostat)	log2 fold change (citarinostat)	log2 fold change (silmitasertib)	log2 fold change [5]	log2 fold change [6]	log2 fold change (entospletinib)
RBM25 (UniProt P49756)	0	0.007	-0.058	-0.025	0.031	0.067	0.015	0.019	0.005	-0.053	-0.078
SIDT2 isoform 2 (UniProt Q8NBJ9)	0.057	-0.01	-0.086	0.297	-0.064	-0.107	0.002	-0.067	0.029	0.108	-0.003
RPS6KA3 (UniProt P51812)	-0.076	-0.177	-0.203	-0.029	0.044	0.048	0.079	-0.038	-0.046	-0.241	0.037
SEC16A isoform 5 (UniProt O15027)	0.006	-0.072	-0.14	0.055	0.071	0.154	0.071	-0.007	0.191	-0.022	0.069
RPTOR (UniProt Q8N122)	-0.026	-0.139	-0.243 (active)	-0.021	0.009	0.007	0.056	0.085	-0.025	-0.008	-0.048
RPA1 (UniProt P27694)	-0.189	0.007	-0.049	-0.052	0.06	0.106	0.079	-0.02	-0.046	0.006	-0.024
RHOXF2 (UniProt Q9BQY4)	0.004	0.015	0.039	0.013	-0.002	-0.091	0.006	0.045	-0.023	-0.036	0.062
RFC3 (UniProt P40938)	-0.001	-0.039	-0.078	-0.023	-0.028	0.028	0.077	-0.006	-0.039	-0.013	-0.037
SAFB2 (UniProt Q14151)	0.116	0.084	0.255	0.043	-0.076	-0.016	-0.098	0.119	0.084	-0.038	0.05
RPP25L (UniProt Q8N5L8)	0.003	-0.052	-0.012	-0.032	-0.001	-0.014	-0.08	0.073	0.183	-0.075	0.066
REEP4 (UniProt Q9H6H4)	0.002	-0.032	-0.012	0.084	0.027	0.088	0.048	0.027	0.097	-0.059	0.055
RRAS2 isoform 4 (UniProt P62070)	-0.068	0.03	0.08	0.038	-0.059	-0.069	0.01	0.048	-0.01	0.013	-0.012
RBM8A (UniProt Q9Y5S9)	-0.044	0.075	-0.045	-0.068	0.037	-0.025	0.03	0.011	-0.019	-0.076	0.061
RAB9A (UniProt P51151)	0.014	-0.026	-0.229 (active)	-0.022	0	0.035	0.039	-0.028	-0.032	-0.018	-0.015
SESN2 (UniProt P58004)	-0.069	-0.159	-0.129	-0.093	0.075	0.079	-0.081	0.108	-0.123	0.026	0.167
RRP9 (UniProt O43818)	0	0.053	0.14	0.08	-0.002	-0.035	0.003	0.069	0.112	-0.073	0.012
RMC1 (UniProt Q96DM3)	-0.026	-0.141	-0.384 (active)	-0.039	0.048	0.017	0.04	0.025	-0.036	-0.045	-0.03
RPS20 isoform 2 (UniProt P60866)	-0.012	0.056	0.151	0.037	-0.029	0.012	-0.091	-0.006	0.072	-0.1	0.064
RB1CC1 (UniProt Q8TDY2)	0.009	0.124	0.126	-0.022	0.001	0.047	0.114	-0.08	-0.077	0.111	-0.041
SEPTIN5 (UniProt Q99719)	-0.005	-0.012	-0.011	-0.004	-0.017	-0.001	0.059	-0.038	-0.013	-0.021	-0.011
SELENOH (UniProt Q8IZQ5)	0.227	0.194	0.011	0.049	0.066	-0.007	0.067	0.011	0.038	0.053	-0.143
RSRC1 (UniProt Q96IZ7)	-0.019	0.162	-0.005	-0.013	-0.04	0.022	0.049	-0.275 (active)	-0.029	-0.123	0.076
RRAGB (UniProt Q5VZM2)	0.112	-0.017	-0.317 (active)	0.023	0.012	0.018	-0.006	0.031	0.008	0.05	-0.04
SH2D1B (UniProt O14796)	-1.1 (active)	0.04	-0.135	-0.024	0.055	0.101	0.413	-0.111	-0.018	-0.062	-0.372
ROCK2 (UniProt O75116)	0.043	-0.044	-0.106	-0.017	0.031	0.08	0.013	0.096	0.017	0.06	-0.049
SH3GLB2 (UniProt Q9NR46)	-0.105	-0.13	-0.163	0.004	0.069	0.081	0.059	0.015	-0.028	-0.13	0.034
SDHC (UniProt Q99643)	-0.12	0.097	-0.079	0.041	-0.178	-0.042	0.033	0.032	0	-0.062	0.032

Target	log2 fold change [1]	log2 fold change [2]	log2 fold change [3]	log2 fold change [4]	log2 fold change (entinostat)	log2 fold change (vorinostat)	log2 fold change (citarinostat)	log2 fold change (silmitasertib)	log2 fold change [5]	log2 fold change [6]	log2 fold change (entospletinib)
RNASET2 (UniProt O00584)	-0.082	-0.114	-0.285 (active)	-0.033	-0.012	-0.04	0.074	-0.018	-0.048	-0.102	0.05
SHROOM2 (UniProt Q13796)	0.024	-0.09	0.275	0.006	-0.037	0.068	0.057	-0.141	-0.088	0.057	-0.173
RNF2 (UniProt Q99496)	-0.04	-0.023	-0.003	-0.051	0.102	-0.048	0.054	0.003	-0.014	-0.102	-0.003
SASH1 (UniProt O94885)	-0.08	-0.06	-0.053	-0.147	0.035	0.077	0.167	0.033	0.008	-0.218	0.053
RELA (UniProt Q04206)	-0.009	-0.06	-0.121	-0.016	0.019	0.036	0.079	-0.029	-0.017	-0.002	-0.062
SLC1A5 (UniProt Q15758)	-0.057	0.117	0.155	0.03	-0.041	-0.039	-0.003	-0.016	-0.001	-0.03	-0.032
RBM12 (UniProt Q9NTZ6)	-0.044	-0.062	-0.219	-0.106	0.133	0.128	0.107	-0.026	-0.219	-0.002	-0.055
SLC19A1 (UniProt P41440)	0.1	0.157	0.036	0.007	-0.017	0.057	0.02	-0.013	0.207	-0.033	-0.121
SFXN5 (UniProt Q8TD22)	-0.043	0.042	-0.072	-0.095	-0.068	0.019	-0.028	-0.003	0.012	0.072	0.01
SLBP (UniProt Q14493)	0.043	0.051	-0.028	-0.005	0.018	0.085	0.035	0.007	0.064	0.035	-0.101
SAAL1 (UniProt Q96ER3)	-0.091	0.031	-0.207	-0.058	0.04	0.006	0.011	0.119	-0.04	-0.013	0.093
RPS21 (UniProt P63220)	0.022	0.018	0.114	-0.012	-0.061	-0.059	0.002	0.008	0.045	-0.015	-0.016
RHEB (UniProt Q15382)	-0.042	-0.014	-0.058	-0.029	-0.012	0.002	0.022	-0.033	-0.038	-0.025	-0.073
RAD50 isoform 2 (UniProt Q92878)	-0.011	-0.042	-0.057	-0.064	0.038	-0.014	0.047	-0.008	-0.034	0.009	-0.02
RAC3 (UniProt P60763)	-0.142	0.067	0.058	-0.002	-0.14	-0.037	-0.007	0.016	-0.083	0.176	0.071
SCD (UniProt O00767)	-0.064	-0.151	-0.071	-0.054	-0.043	-0.382 (active)	-0.403 (active)	0.083	0.051	-0.005	0.023
SH3GL1 (UniProt Q99961)	-0.049	-0.088	-0.106	-0.032	0.143	0.082	0.068	0.028	0.006	-0.041	-0.008
RAF1 isoform 2 (UniProt P04049)	-0.208	-0.012	0.086	-0.017	-0.033	0.069	-0.037	-0.033	-0.13	-0.133	-0.007
RPS6KA2 isoform 2 (UniProt Q15349)	-0.129	-0.256	-0.269	-0.035	0.067	0.122	0.106	-0.044	-0.056	-0.295	0.013
RUFY1 (UniProt Q96T51)	0.06	-0.057	-0.086	-0.101	0.05	0.031	0.032	0.11	0.038	-0.037	0.042
RETSAT (UniProt Q6NUM9)	-0.058	-0.05	-0.028	-0.019	0.129	-0.048	0.028	-0.014	0.026	-0.047	-0.006
RPS15 (UniProt P62841)	0.005	-0.13	0.135	0	-0.068	0	-0.034	0.02	0.036	-0.144	0.186
RPS12 (UniProt P25398)	0.006	0.073	0.134	0.068	-0.032	-0.002	0.009	-0.042	0.076	-0.113	0.055
RGS10 (UniProt O43665)	0.077	0.068	-0.037	0.11	0.038	0.054	0.087	0.01	-0.057	0.033	-0.006
RSF1 (UniProt Q96T23)	-0.17	-0.078	-0.246	-0.198	0.073	0.028	-0.087	0.04	-0.182	0.081	0.052
RABGAP1L isoform 3 (UniProt Q5R372)	-0.012	-0.012	-0.05	0.036	0.016	0.025	0.06	0.019	0.073	-0.011	-0.021
RNASEH2A (UniProt O75792)	-0.017	-0.06	-0.181	-0.109	0.037	-0.145	0.015	0.014	-0.208	-0.015	0.011
